Screens as filed in PubChem.
A selection: hits, their analogues and other compounds. The true share with any hit is near 8.1%.
MCF10A rereplic: DNA re-replication induction in MCF 10a cells. AID 624296. Potency, µM (titrated, usually from 46.1 µM), inactives show top-dose activity, positive = re-replication, usual class: activators. MCF 10A DNA re-replication, Hoechst nuclear intensity, 48 h. 350,000 compounds, 2.9% hits; note: % of control where 0% means no effect; nearly all actives have a fitted effect of over 50% in size
KB-3-1 tox: KB-3-1 parental cell cytotoxicity. KB-3-1 viability, CellTiter-Glo ATP luminescence, 72 h. 400,000 compounds, 1.4% hits. Potency, µM (series often up to 46.1 µM), actives largely listed as cytotoxic; note: % is set by controls: 0 for no effect and ±100 for the full control effect; nearly all actives have a fitted effect of over 60% in size
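Parental KB-3-1 viability, qHTS format: 72 h compound exposure, 37 °C; CellTiter-Glo; media-only wells and DMSO plates as controls; concentration-effect fits on corrected data.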
KB-V1 MDR tox: kills drug-selected multidrug resistant KB-V1 cells. Potency, µM (highest dose often 46.1 µM), actives largely listed as cytotoxic. KB-V1 MDR cells viability, CellTiter-Glo, 72 h. 400,000 compounds, 3.4% hits; note: % is set by controls: 0 for no effect and ±100 for the full control effect; nearly all actives have a fitted effect of over 60% in size
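Drug-selected KB-V1 cells, grown in DMEM lacking phenol red with 10% FBS, receive compound titrations; after three days at 37 degrees C, surviving cell ATP is quantified by CellTiter-Glo luminescence and responses normalized and curve-fitted.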
SW480 rerep: induces DNA re-replication in SW480 colon adenocarcinoma cells; SW480 DNA re-replication, Hoechst DNA content imaging, 48 h; Potency, µM (doses to about 46.1 µM), for the others: top-dose re-replication activation, actives largely listed as activators; 340,000 compounds, 1.8% hits; note: % of control where 0% means no effect; nearly all actives have a fitted effect of over 55% in size
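DNA re-replication was detected as more nuclei of elevated Hoechst intensity after 48 hr exposure to compound (23 nL pinned per well of 250 cells).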
ELG1 DNA repair: inhibitors of ELG1-dependent DNA repair in HEK293T cells | HEK293T ELG1-luciferase reporter, luminescence, 16 h; DNA damage induced by 5-fluorouridine | Potency, µM (top dose mostly 46.1 µM), without a hit: at the top dose activity change, negative = inhibition, usual class: inhibitors | 330,000 compounds, 2.3% hits; note: % is set by controls: 0 for no effect and ±100 for the full control effect; nearly all actives have a fitted effect of over 55% in size
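HEK293T cells expressing luciferase-tagged ELG1 (2,000/well) received 5-Fluorouridine plus compound or DMSO for 16 hr at 37 °C. Luciferase was read by ONE-Glo luminescence after 30 min at room temperature.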
* hit, by the source's call; i = inactive; ? = inconclusive; . = no result given; ! = not confirmed by another sample; [ ] = dose if it differs, or a comment. Calls come from the whole dose curve; as a rule, active = well fitted curve in the direction sought with a large enough effect; inconclusive = small, poorly fitted or top-dose-only effect, or another doubt; inactive = no such curve, though single readings can be large; an effect the other way counts as inactive or inconclusive. Potency is the fitted concentration of half-maximal effect.

SMILES | MCF10A rereplic | KB-3-1 tox | KB-V1 MDR tox | SW480 rerep | ELG1 DNA repair
C=CCn1c(O)c(C(CC)=NCCC2=CCCCC2)c(=O)[nH]c1=O | 14% | i | 8.9µM* | -20% | -2%
CN(C(=O)Oc1ccc(Cl)c2cccnc12)c1ccccc1 | 9% | i | 18µM* | 5% | -2%
CC(=O)Nc1ccccc1C(=O)OCC(=O)c1ccc2ccccc2c1 | 1% | i | 15µM* | -3% | ?
Cc1ccc(C(=O)N[C@@H](C)CN2C3=NC[C@@H](Cc4ccccc4)N3C[C@H]2Cc2ccc(O)cc2)cc1Br | 5% | ? | i | -8% | 5%
c1csc(-c2nnc(Cc3cccc4ccccc34)o2)c1 | 13% | i | 15µM* | -2% | ?
COC(=O)C1=C(c2cc3ccccc3o2)C[C@@H]2CC[C@H]1N2C(=O)N1CCOCC1 | ? | 5.8µM* | 23µM* | ? | .
O=S(=O)(c1ccc(Cl)cc1)N1CCCC1c1cccnc1 (stereo not given) | -3% | i | i | -12% | -12%
O=[N+]([O-])c1ccc(C2[C@H]3C(c4ccccc4)=NC4(CCCC4)N23)cc1 (stereo not given in full) | 4% | i | i | -1% | -12%
C=CCn1cc(C=C2C(=O)NC(=O)NC2=O)c2ccccc21 | 5% | i | i | -11% | 8%
Cc1ccc(OCC(=O)N2CCN(Cc3cccnc3)CC2)cc1 | 4% | i | i | 7% | 14%
COC1CC(=C(c2cccs2)c2cccs2)C[N+](C)(C)C1 (stereo not given) | 2% | . | . | -3% | .
c1ccc(CCn2nnnc2CN2CCC(n3nnc4ccccc43)CC2)cc1 | 0% | i | 5.8µM* | 10% | -14%
CC(C)c1ccccc1OCC(=O)N1CCCN(C)CC1 | 23% | i | i | ? | 0%
CCOc1cc(/C=N/NC(=O)c2cccs2)ccc1OC(=O)N1CCOCC1 | 21% | i | i | -2% | ?
CC(C)(C)N1CC(C(=O)c2ccccc2)C1c1ccccc1 (stereo not given) | 29% | i | 16µM* | -1% | .
Cc1c(P(=S)(c2ccccc2)c2ccccc2)[n+]2ccccc2n1C | 0.73µM* | 2.6µM*! | ? | -18% | ?
COc1ccc(/C=C/C2=CCN(C)CC2)cc1 | ? | i | i | -6% | ?
Cc1ccc2cc(C=C(C#N)C#N)c(Cl)nc2c1 | 7.3µM* | ? | ? | ? | -24%
Cc1cccc(-c2nc3ccc(C(=O)N4CCC5(CC4)OCCO5)cc3nc2-c2cccc(C)c2)c1 | ? | ? | i | ? | ?
CC(C)NCC(O)c1ccc(C2CCCC2)cc1 (stereo not given) | 12% | i | 23µM* | -23% | -21%
Cc1ccc(C(=O)N[C@@H](C)CN2C3=NC[C@H](Cc4ccccc4)N3C[C@H]2Cc2ccc(O)cc2)cc1Br | ? | ? | i | 13µM* | -13%
O=[N+]([O-])c1ccc(N(CCO)CCO)c2c1no[n+]2[O-] | . | 4.6µM* | 21µM* | . | .
CC1CCOC(=O)C=CC=CC(=O)OC2CC3OC4C5OC5(C)C(O)CC4(COC(=O)C1O)C2(C)C31CO1 (stereo not given) | 0.23µM* | 0.21µM* | 5.8µM* | ? | .
CC1([N+](=O)[O-])COP(=O)(Nc2cccc(Br)c2)OC1 (stereo not given) | -4% | i | i | -1% | .
CCOC(=O)[C@]12Cc3cc(Cl)ccc3[C@H]1N(C)C(=O)c1cc(OC)ccc12 | . | 2.6µM* | 4.1µM* | . | .
SMILES | MCF10A rereplic | KB-3-1 tox | KB-V1 MDR tox | SW480 rerep | ELG1 DNA repair
C=C1C(=O)O[C@@H]2C[C@@H](C)[C@@H]3C4OC4C(=O)[C@@]3(C)[C@@H](O)[C@H]12 (stereo not given in full) | ? | i | i | ? | ?
CC(C)C1C(c2ccccc2)N(C)C(c2ccccc2)CC1(O)c1ccccc1 (stereo not given) | 5.2µM* | i | ? | ? | -7%
Fc1ccc(Cn2nnnc2CN2CCC(n3nnc4cc(C(F)(F)F)ccc43)CC2)cc1 | 26µM* | i | ? | -6% | ?
CN(C)CCC=C1c2ccccc2CCc2ccccc21 | ? | i | 21µM* | ? | -8%
CC(=NCc1cccnc1)c1c(O)n(C2CCCCC2)c(=O)[nH]c1=O | 12% | i | 18µM* | 1% | -10%
c1ccc2cc(C3N4CCCN34)ccc2c1 (stereo not given) | 0% | i | i | 2% | ?
CCc1cc(=O)oc2c(C)c(OCC(=O)N3CCC[C@@H]3C(=O)O)ccc12 | -11% | i | i | -1% | ?
CC(C)OP(=O)(Oc1ccc(C(O)C(Cl)(Cl)Cl)cc1)OC(C)C (stereo not given) | -6% | i | i | -6% | 18µM*
COc1ccc(OC)c(CC(=O)O)c1 | -3% | i | i | -4% | 3%
O=C(c1ccc2c(c1)ncn2C1CCCCC1)N1CCC2(CC1)OCCO2 | 13µM* | ? | 9.2µM* | 12µM* | 7%
CC(N)C(=O)NC1C2C(=C(O)CC(O)C2O)C(=O)OC1(C)C(Cl)Cl (stereo not given) | ? | 2.1µM* | 18µM* | ? | .
O=C1NC(=O)C(=Cc2cn(CCOc3ccc4c(c3)OCO4)c3ccccc23)C(=O)N1 | ? | 21µM* | ? | ? | ?
COc1cccc(-c2sc3ccccc3c2-c2ccc(OCCN3CCOCC3)cc2)c1 | 4% | ? | i | 1% | -9%
CC1=CC2OC3CC4OC(=O)C=CC=CC(=O)OCCC(C)C(O)C(=O)OCC2(CC1)C4(C)C31CO1 (stereo not given) | 12% | 0.037µM* | 0.1µM* | ? | .
N[C@@H](Cc1cc(Br)c(O)c(Br)c1)C(=O)O | 18µM* | . | . | -13% | 22%
[O-]c1ccccc1-[n+]1c(-c2ccccc2)cc(-c2ccccc2)cc1-c1ccccc1 | ? | 12µM* | i | 3%[9.22 µM] | ?
CNc1cc(Cl)c2nonc2c1[N+](=O)[O-] | ? | ? | ? | -137% | ?
CCOC(=O)c1ccc(NC(=O)c2c(O)[nH]c(=O)[nH]c2=O)cc1 | 0% | i | i | 7%[9.22 µM] | 6%
Cn1c(=O)c2c(nc(-c3ccc(N(CCCl)CCCl)cc3)n2C)n(C)c1=O | 13% | i | i | ? | .
CC(=O)Cc1c[nH]c2ccccc12 | . | i | i | . | 3%
